Records with an inconclusive call do not appear. Active and inactive are the calls of the source. The call rests on the fitted dose curve; in most records, active means well fitted inhibition curve with a large enough effect; inconclusive means small, poorly fitted or top-dose-only effect; inactive means flat fitted curve, though single readings scatter.
Legend:
Experiment in all cases: Cytotoxic Profiling of Annotated Libraries Using Quantitative High-Throughput Screening (AID 1296008); further: nearly all actives have a fitted effect of over 60% in size
Details in all cases: Five cell lines viability, CellTiter-Glo ATP luminescence, 48-72 h; max response: hits give low values
HaCat = system: HaCat
Summary of the method: (§1)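 Cells exposed to compounds for 48 or 72 hr at 37 degrees Celsius. Viability read as ATP-coupled luminescence with CellTiter-Glo after 10 min at room temperature.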

KB-3-1 = system: KB-3-1
Summary of the method: as §1

NIH3T3 = system: NIH3T3
Summary of the method: as §1
On the % scale 0 is the no-effect control and ±100 the full control effect; potency means the concentration at half of the fitted maximal effect.

COc1cccc(C(=O)N2CCN(C(=O)COc3cccc(C)c3)CC2)c1OC
inactive: max response (HaCat) -1.12% | max response (KB-3-1) -10.9% | max response (NIH3T3) -5.08%

C[C@@H]1C(=O)O[C@H]2C[C@]34[C@H]5C[C@@H](C(C)(C)C)[C@]36[C@@H](OC(=O)[C@H]6O)O[C@]4(C(=O)O5)[C@]21O
inactive: max response (HaCat) 3.22% | max response (KB-3-1) -3.28% | max response (NIH3T3) 3.92%

CC(C)c1c2cc(-c3ccnc(NC4CCC(NC5CCOCC5)CC4)n3)ccc2nn1C (stereo unspecified)
active: Potency (HaCat) 1640 nM | Potency (KB-3-1) 231 nM | Potency (NIH3T3) 1030 nM

C=C1C(=O)O[C@@H]2/C=C(\C)C(=O)/C=C/[C@](C)(O)C[C@@H](OC(=O)C(C)C)[C@@H]12
active: Potency (HaCat) 2020 nM | Potency (KB-3-1) 7180 nM | Potency (NIH3T3) 2550 nM

CCCC(=O)C1CCN(c2ncnc3c2CN(C(=O)c2ccc(-c4ccccc4)cc2)CC3)CC1
inactive: max response (HaCat) -5.72% | max response (KB-3-1) -16.8% | max response (NIH3T3) -13.2%

COC1CC(O[C@H]2CC[C@@]3(C)C(CCC4C3[C@H](OC(C)=O)[C@@H](OC(=O)/C=C/c3ccccc3)[C@]3(C)C(C(C)=O)CC[C@]43O)C2)OC(C)C1OC1CC(OC)C(OC2CC(OC)C(OC3OC(C)C(OC4OC(CO)C(O)C(O)C4O)C(OC)C3O)C(C)O2)C(C)O1 (stereo partly specified)
inactive: max response (HaCat) -18.9% | max response (KB-3-1) -0.895% | max response (NIH3T3) -9.54%

C=C1CCCC2(C)CC3(OC)OC(=O)C(C)=C3CC12 (stereo unspecified)
inactive: max response (HaCat) 2.5% | max response (KB-3-1) -2.16% | max response (NIH3T3) -10.6%

C=C[C@H]1[C@H](O[C@@H]2O[C@H](CO)[C@@H](O)[C@H](O)[C@H]2O)OC=C(C(=O)OC)[C@H]1C[C@@H]1c2cc(O)c(O)cc2CCN1C(C)=O
inactive: max response (HaCat) 3.48% | max response (KB-3-1) -1.92% | max response (NIH3T3) -10.7%

COC(=O)c1cc(OC)c(O[C@@H]2O[C@@H](C)[C@H](O)[C@@H](O)[C@H]2O)c(OC)c1
inactive: max response (HaCat) -17.1% | max response (KB-3-1) 4.85% | max response (NIH3T3) 2.7%

C=C1CC[C@H]2[C@@](C)(CCC(O)[C@@]2(C)CO)[C@@H]1CCC1=CCOC1=O (stereo partly specified)
inactive: max response (HaCat) -3.43% | max response (KB-3-1) -26.3% | max response (NIH3T3) -1.37%

O=C(OC[C@@]1(O)CO[C@@H](O[C@H]2[C@H](Oc3ccc(O)cc3)O[C@H](CO)[C@@H](O)[C@@H]2O)[C@@H]1O)c1ccc(O)cc1
inactive: max response (HaCat) -0.439% | max response (KB-3-1) -1.14% | max response (NIH3T3) -2.03%

COC(=O)C1=COC(OC2OC(CO)C(O)C(O)C2O)C2C1C=CC2(O)CO (stereo unspecified)
inactive: max response (HaCat) -21.5% | outcome (KB-3-1) | max response (NIH3T3) 3.54%
